Results filed as inconclusive are left out. Calls of active or inactive are those of the source. Unless noted, calls come from the whole dose curve; as a rule, active = well fitted curve in the direction sought with a large enough effect; inconclusive = small, poorly fitted or top-dose-only effect, or another doubt; inactive = no such curve, though single readings can be large; an effect the other way counts as inactive or inconclusive.
Legend:
[1] = molecular target: D(1A) dopamine receptor (Homo sapiens) (UniProt P21728); assay: HTS Assay for Allosteric Agonists of the Human D1 Dopamine Receptor: Primary Screen for Agonists (AID 488981); note: 0% is about no effect
D(1A) dopamine receptor (Homo sapiens), sequence (P21728 whole entry, looked up): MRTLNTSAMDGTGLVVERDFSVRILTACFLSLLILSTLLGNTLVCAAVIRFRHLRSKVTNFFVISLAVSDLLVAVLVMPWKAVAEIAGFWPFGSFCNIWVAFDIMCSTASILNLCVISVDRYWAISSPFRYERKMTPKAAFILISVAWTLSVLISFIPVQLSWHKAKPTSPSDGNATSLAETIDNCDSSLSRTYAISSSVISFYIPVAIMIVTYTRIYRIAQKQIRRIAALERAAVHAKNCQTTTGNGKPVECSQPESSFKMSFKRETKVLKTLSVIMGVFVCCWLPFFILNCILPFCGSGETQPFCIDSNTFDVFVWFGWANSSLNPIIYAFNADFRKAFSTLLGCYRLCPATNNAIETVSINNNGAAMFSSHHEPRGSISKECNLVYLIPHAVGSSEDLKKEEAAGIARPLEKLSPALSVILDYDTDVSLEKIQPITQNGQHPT
Outline: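 Tetracycline-induced HEK293 Trex D1 cells with forced coupling to calcium, loaded with no-wash calcium dye; kinetic fluorescence read 180 s after compound addition for agonism, then a further 180 s after an EC20 dopamine challenge for potentiation.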

[2] = Validation screen for small molecules that induce genotoxicity in human embryonic kidney (HEK293T) cells expressing luciferase-tagged ELG1 (AID 493106); note: 0% is about no effect
Outline: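 Cells were dispensed at 2,000 per well, then 23 nL compound or DMSO was pinned in. After 16 hr at 37 °C and 5% CO2, ONE-Glo reagent was added. Luciferase activity was measured following 30 min at room temperature.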

[3] = molecular target: ATPase family AAA domain-containing protein 5 (Homo sapiens) (UniProt Q96QE3); assay: Validation screen for small molecules that inhibit ELG1-dependent DNA repair in human embryonic kidney (HEK293T) cells expressing luciferase-tagged ELG1 (AID 493107);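 note: cells co-treated with the DNA-damaging agent 5-fluorouridine alongside compound; series mostly up to about 46 µM; % is set by controls: 0 for no effect and ±100 for the full control effect; inhibitors lower the ELG1-luciferase luminescence signal; nearly all actives have a fitted effect of over 70% in size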
Outline: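 Cells are dispensed in 1536-well format, then 5-fluorouridine and compound are pinned in. After a 16 hr incubation at 37 °C and 5% CO2, ONE-Glo is added and luciferase measured on a CCD imager.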

[4] = Nrf2 qHTS screen for inhibitors: Validation (AID 493153; active = well fitted inhibition curve with a large enough effect in the main read-out, with a control signal flat, not every such curve was filed as active); settings: viability change: measured here: cytotoxicity max response
Outline: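 A549 ARE_Fluc, 5% FBS OPTI-MEM; cpd titration, 18-24 h, 37°C/5% CO2. Read 1: CellTiter-Fluor (Ex 405/Em 525), cytotox. Read 2: luciferase lum, Nrf2 activity.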

[5] = qHTS for Inhibitors of Cell Surface uPA Generation: Validation Assay (AID 493164);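 note: RAW 264.7 macrophage cells exposed to compound for 18 h; 0% is about no effect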
Outline: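 ATP-Lite luminescence read-out: ATP remains high when uPA activity-dependent LF translocation into the cytoplasm is blocked. RAW 264.7 cells, 18 h compound exposure at 37 C; 7-point titration, 2.45 nM to 38.3 uM final.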

[6] = molecular target: Galactokinase (Homo sapiens) (UniProt P51570); assay: qHTS Validation Assay for Inhibitors of Human Galactokinase (GALK) (AID 493189); note: 0% is about no effect
Galactokinase (Homo sapiens), sequence (P51570 whole entry, looked up): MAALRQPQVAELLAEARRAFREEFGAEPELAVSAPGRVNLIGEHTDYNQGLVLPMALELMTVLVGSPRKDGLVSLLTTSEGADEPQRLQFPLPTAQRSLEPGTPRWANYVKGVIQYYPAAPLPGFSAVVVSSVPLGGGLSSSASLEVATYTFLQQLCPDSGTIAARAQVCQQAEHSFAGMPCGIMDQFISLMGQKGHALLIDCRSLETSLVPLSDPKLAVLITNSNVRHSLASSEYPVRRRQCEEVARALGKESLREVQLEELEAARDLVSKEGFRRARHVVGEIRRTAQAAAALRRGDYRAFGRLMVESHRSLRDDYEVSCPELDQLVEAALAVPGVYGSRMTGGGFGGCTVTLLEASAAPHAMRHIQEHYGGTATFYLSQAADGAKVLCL
Outline: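 GALK (5 nM) with 35 uM ATP and 100 uM galactose in HEPES pH 8.0 with MgCl2, NaCl, DTT and BSA. Reaction ran 1 h at room temperature. Residual ATP read by Kinase-Glo Plus luminescence.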

[7] = Validation screen for small molecules that induce DNA re-replication in SW480 colon adenocarcinoma cells (AID 504364); note: 0% is about no effect
Outline: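 Image-based qHTS: compounds were incubated with SW480 cells for 48 hr, nuclei stained with Hoechst, and per-nucleus fluorescence intensity scanned to flag cells with excess DNA content.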

[8] = molecular target: Peptidyl-prolyl cis-trans isomerase NIMA-interacting 1 (Homo sapiens) (UniProt Q13526); assay: qHTS Validation Assay to Find Inhibitors of Pin1 (AID 504536; active = well fitted inhibition curve with a large enough effect in the polarisation, with a control signal flat, not every such curve was filed as active; the % refers to the polarisation;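 note: 0% = full Pin1 enzyme wells and -100% = no-enzyme wells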)
Peptidyl-prolyl cis-trans isomerase NIMA-interacting 1 (Homo sapiens), sequence (Q13526 whole entry, looked up): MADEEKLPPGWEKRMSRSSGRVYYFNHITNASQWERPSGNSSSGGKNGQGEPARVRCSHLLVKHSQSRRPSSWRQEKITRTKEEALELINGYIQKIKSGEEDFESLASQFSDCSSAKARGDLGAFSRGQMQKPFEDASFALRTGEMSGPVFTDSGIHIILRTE
Outline: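 Fluorescence polarization competition: compounds (titration) displace HiFluor-488-labeled Pin1-1b peptide from Pin1 (0.3 uM final) in pH 7.5 HEPES buffer with DTT, 10 min at room temperature; %Activity normalized to no-enzyme wells, curves fitted.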

[9] = molecular target: Phosphoglycerate kinase, glycosomal (Trypanosoma brucei brucei) (UniProt P07378); assay: qHTS Validation Assay to Find Inhibitors of Phosphoglycerate Kinase (AID 504547);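 note: control wells lack PGK and mark full inhibition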
Phosphoglycerate kinase, glycosomal (Trypanosoma brucei brucei), sequence (P07378 whole entry, looked up): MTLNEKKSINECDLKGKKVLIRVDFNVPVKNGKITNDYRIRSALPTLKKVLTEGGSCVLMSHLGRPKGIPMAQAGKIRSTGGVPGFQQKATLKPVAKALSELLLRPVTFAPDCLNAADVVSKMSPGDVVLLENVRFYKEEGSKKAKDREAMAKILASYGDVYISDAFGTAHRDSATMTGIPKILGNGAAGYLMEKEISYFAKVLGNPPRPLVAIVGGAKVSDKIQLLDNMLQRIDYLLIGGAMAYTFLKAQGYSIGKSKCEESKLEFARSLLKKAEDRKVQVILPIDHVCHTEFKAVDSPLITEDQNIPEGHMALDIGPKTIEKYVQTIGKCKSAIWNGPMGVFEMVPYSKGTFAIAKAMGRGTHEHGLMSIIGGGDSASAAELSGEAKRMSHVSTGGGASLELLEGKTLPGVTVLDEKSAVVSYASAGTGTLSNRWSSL
Outline: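 Compounds are pinned into the substrate/PGK mixture, and GAPDH (100nM final) is added to start the reaction by producing 1,3-BPG. After 60 minutes at room temperature, Kinase-Glo Plus is added and luminescence is measured 10 minutes later.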

[10] = molecular target: phosphoglycerate mutase (Leishmania major) (UniProt Q4Q090); assay: qHTS Validation Assay to Find Inhibitors of Phosphoglycerate Mutase (AID 504548);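 note: end-point luminescence from Kinase-GloPlus after the PGAM reaction; series mostly up to about 58 µM; % is set by controls: 0 for no effect and ±100 for the full control effect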
phosphoglycerate mutase (Leishmania major), sequence (Q4Q090 1-553): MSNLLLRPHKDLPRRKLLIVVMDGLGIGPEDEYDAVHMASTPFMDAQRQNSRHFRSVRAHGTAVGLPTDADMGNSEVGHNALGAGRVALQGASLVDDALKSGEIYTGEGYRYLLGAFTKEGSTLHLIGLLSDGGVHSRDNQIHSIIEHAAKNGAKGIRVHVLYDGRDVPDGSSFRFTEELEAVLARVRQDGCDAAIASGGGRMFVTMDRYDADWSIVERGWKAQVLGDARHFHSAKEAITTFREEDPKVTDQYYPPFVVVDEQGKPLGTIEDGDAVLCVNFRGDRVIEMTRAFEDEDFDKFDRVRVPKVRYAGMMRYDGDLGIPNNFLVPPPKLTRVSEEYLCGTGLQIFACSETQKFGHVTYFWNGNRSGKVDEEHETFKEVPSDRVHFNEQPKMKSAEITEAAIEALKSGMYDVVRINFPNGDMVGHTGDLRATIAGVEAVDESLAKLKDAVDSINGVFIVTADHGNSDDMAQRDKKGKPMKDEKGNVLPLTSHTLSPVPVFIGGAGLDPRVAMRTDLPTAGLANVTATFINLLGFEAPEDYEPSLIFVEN
Outline: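 Inhibition of L. major PGAM was assessed by Kinase-GloPlus luminescence following a 45-minute room-temperature reaction with enzyme at 1.25nM final.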

[11] = molecular target: Ubiquitin carboxyl-terminal hydrolase 1 (Homo sapiens) (UniProt O94782); assay: Inhibitors of USP1/UAF1: Pilot qHTS (AID 504865);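 note: rhodamine fluorescence freed from ubiquitin-rhodamine substrate followed over time; top concentration of the series differs between compounds; % is set by controls: 0 for no effect and ±100 for the full control effect; nearly all actives have a fitted effect of over 35% in size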
Ubiquitin carboxyl-terminal hydrolase 1 (Homo sapiens), sequence (O94782 whole entry, looked up): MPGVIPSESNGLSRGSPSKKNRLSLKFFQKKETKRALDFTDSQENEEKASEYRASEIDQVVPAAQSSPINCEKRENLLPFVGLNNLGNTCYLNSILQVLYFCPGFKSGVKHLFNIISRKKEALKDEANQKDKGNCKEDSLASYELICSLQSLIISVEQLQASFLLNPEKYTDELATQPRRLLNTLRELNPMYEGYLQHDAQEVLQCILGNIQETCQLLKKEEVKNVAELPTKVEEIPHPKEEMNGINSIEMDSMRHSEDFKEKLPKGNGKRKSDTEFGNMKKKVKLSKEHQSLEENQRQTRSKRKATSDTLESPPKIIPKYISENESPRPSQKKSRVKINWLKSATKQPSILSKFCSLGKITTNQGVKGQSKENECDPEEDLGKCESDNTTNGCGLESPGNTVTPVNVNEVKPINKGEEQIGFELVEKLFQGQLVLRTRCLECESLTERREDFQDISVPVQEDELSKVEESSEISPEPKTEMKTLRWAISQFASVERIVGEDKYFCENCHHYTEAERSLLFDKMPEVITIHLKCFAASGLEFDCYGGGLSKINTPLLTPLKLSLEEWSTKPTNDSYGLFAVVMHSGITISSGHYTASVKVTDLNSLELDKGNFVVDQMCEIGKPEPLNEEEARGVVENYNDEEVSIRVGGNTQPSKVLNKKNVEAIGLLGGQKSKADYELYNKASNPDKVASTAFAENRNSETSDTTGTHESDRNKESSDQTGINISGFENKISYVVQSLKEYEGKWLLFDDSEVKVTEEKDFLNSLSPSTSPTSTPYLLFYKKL
Outline: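 USP1/UAF1 complex at 1 nM preincubated 15 min at room temperature with compound, then Ub-Rho substrate added at 150 nM final. Fluorescence (480/540 nm) read kinetically in 50 mM HEPES pH 7.8, 0.5 mM EDTA, 1 mM TCEP, 0.1 mg/ml BSA, 0.01% Tween-20.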

[12] = qHTS for Inhibitors of ATXN expression: Validation of Cytotoxic Assay (AID 588349); note: % is set by controls: 0 for no effect and ±100 for the full control effect
Outline: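 Titrated compounds are added to cultured HEK293 cells, which are then held at 37 degrees C for 72 hr; loss of intracellular ATP, measured with CellTiter Glo, indicates toxicity.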

[13] = qHTS for Inhibitors of ATXN expression: Validation (AID 588378); note: series mostly up to about 57 µM; % is set by controls: 0 for no effect and ±100 for the full control effect; nearly all actives have a fitted effect of over 75% in size
Outline: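 HEK293 cells carrying ATXN2-firefly luciferase reporter, treated with compound 24 h at 37 °C. Viability read first by CellTiter-Fluor (405/525 nm), then reporter expression by Bright-Glo luminescence; controls were a known ATXN2 expression inhibitor and a luciferase inhibitor.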

[14] = molecular target: ATP-dependent 6-phosphofructokinase (Trypanosoma brucei brucei) (UniProt O15648); assay: qHTS Assay to Find Inhibitors of T. brucei phosphofructokinase: hit validation (AID 492961);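 note: luminescence reports ADP formed as PFK phosphorylates fructose-6-phosphate with ATP; series mostly up to about 51 µM; % is set by controls: 0 for no effect and ±100 for the full control effect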
ATP-dependent 6-phosphofructokinase (Trypanosoma brucei brucei), sequence (O15648 whole entry, looked up): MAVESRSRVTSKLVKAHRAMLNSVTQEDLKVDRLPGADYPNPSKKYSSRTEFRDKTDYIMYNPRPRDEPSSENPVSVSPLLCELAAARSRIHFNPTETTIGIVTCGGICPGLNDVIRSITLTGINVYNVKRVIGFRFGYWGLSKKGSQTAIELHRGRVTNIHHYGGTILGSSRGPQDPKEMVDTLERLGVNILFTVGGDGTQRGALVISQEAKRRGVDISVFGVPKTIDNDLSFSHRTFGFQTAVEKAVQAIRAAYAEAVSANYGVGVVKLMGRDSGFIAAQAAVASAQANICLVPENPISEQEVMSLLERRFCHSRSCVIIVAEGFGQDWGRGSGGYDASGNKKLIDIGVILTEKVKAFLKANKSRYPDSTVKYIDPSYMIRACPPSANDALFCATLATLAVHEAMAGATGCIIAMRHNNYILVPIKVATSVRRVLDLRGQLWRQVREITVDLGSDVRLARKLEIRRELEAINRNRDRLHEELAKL
Outline: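 Inhibition of parasite PFK is measured as reduced ADP formation, quantified via luciferase after ATP depletion. Assay used 0.1 mM ATP, 0.5 mM F6P, 1.25 nM enzyme, 45 min incubation.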

[15] = molecular target: Thyrotropin-releasing hormone receptor (Homo sapiens) (UniProt P34981); assay: qHTS for Small Molecule Agonists and Allosteric Enhancers of Human TRH Receptor: Validation Screen for Agonists (AID 493127;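 active = calcium activation more than 3 SD above the typical response in the agonist read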;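 note: intracellular calcium rise by fluo-8 fluorescence before TRH EC20 addition; 0% is about no effect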); settings: TRH receptor agonist cell assay; at 2 µM; stronger effect = higher value
Thyrotropin-releasing hormone receptor (Homo sapiens), sequence (P34981 whole entry, looked up): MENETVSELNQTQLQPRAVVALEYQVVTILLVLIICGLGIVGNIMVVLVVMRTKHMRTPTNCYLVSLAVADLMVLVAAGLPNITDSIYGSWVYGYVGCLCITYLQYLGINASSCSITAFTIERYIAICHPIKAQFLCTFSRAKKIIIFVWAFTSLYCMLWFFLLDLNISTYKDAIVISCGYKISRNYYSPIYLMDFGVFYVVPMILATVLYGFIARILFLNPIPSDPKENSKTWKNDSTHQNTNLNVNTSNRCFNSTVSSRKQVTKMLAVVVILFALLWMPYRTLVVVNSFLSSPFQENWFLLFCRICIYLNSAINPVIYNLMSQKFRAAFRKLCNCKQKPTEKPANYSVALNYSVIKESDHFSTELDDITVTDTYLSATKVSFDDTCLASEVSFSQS
Outline: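 Compounds are added by online pintool to dye-loaded TRHR cells while fluorescence is recorded every second. A rise in calcium signal during the agonist read marks activation; a later 10 nM TRH addition (EC20) serves the separate enhancer mode.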

[16] = molecular target: Estrogen receptor (Homo sapiens) (UniProt P03372); assay: qHTS assay for small molecule antagonists of estrogen receptor alpha signaling (AID 588513; active = well fitted curve in the direction sought with a large enough effect in the signal ratio, with a control signal flat, not every such curve was filed as active; the % refers to the signal ratio; note: % is set by controls: 0 for no effect and ±100 for the full control effect)
Estrogen receptor (Homo sapiens), sequence (P03372 whole entry, looked up): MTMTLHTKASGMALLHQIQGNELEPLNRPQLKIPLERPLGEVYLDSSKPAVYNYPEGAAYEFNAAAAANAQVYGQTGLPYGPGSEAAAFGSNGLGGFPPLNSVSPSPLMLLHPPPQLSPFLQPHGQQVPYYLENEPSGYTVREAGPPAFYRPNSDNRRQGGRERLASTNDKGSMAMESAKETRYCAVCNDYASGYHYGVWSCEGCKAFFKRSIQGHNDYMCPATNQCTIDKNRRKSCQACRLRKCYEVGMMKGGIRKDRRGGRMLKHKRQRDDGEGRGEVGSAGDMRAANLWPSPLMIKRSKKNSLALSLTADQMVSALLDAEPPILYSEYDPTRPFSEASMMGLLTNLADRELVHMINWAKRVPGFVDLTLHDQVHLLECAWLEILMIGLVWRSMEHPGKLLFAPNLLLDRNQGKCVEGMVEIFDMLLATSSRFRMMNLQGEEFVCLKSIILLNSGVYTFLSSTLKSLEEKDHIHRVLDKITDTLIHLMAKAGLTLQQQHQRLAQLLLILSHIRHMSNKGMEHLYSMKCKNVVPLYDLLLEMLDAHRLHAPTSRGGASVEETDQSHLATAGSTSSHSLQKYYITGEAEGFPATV
Outline: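 ER-alpha-UAS-bla GripTite HEK 293 cells in 2% charcoal/dextran-treated FBS medium; compounds titrated (1:2, duplicate), then stimulated with 0.5 nM 17-beta-estradiol for 18 h at 37C. CCF4 beta-lactamase fluorescence; Hill-fit IC50 and efficacy.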

[17] = molecular target: Estrogen receptor (Homo sapiens) (UniProt P03372); assay: qHTS assay for small molecule agonists of estrogen receptor alpha signaling (AID 588514; calls by dose curve;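 note: 0% = vehicle only and 100% = reference agonist; nearly all actives have a fitted effect of over 70% in size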)
Outline: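 Efficacy is expressed against 20 nM 17-beta-estradiol (100%) and DMSO basal (0%); EC50 from Hill equation. Assay: beta-lactamase reporter in ER-alpha-UAS-bla HEK 293 cells, 18 h compound incubation, CCF4 detection.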

NC(N)=Nc1nc(CSCC/C(N)=N/S(N)(=O)=O)cs1
inactive: outcome [1] | Potency [2] | outcome [3] | outcome [4] | outcome [5] | outcome [6] | outcome [7] | outcome [8] | outcome [9] | outcome [10] | Potency [11] | Potency [12] | Potency [13]
-0.651%: viability change [4]

CC(=O)N[C@@H](CS)C(=O)O
13.1%: viability change [4]
inactive: outcome [1] | outcome [14] | Potency [2] | outcome [3] | outcome [4] | outcome [5] | outcome [6] | outcome [7] | outcome [8] | outcome [9] | outcome [10] | Potency [11] | Potency [12] | Potency [13]

Clc1ccc(Cn2c(CN3CCCC3)nc3ccccc32)cc1
1.98%: viability change [4]
inactive: outcome [1] | outcome [14] | Potency [2] | outcome [3] | activation [15] -8.12% | outcome [4] | outcome [5] | outcome [6] | outcome [7] | outcome [8] | outcome [9] | outcome [10] | Potency [12] | Potency [13]

O=C(NCCN1CCOCC1)c1ccc(Cl)cc1
-1.31%: viability change [4]
inactive: outcome [1] | Potency [2] | outcome [3] | outcome [4] | outcome [5] | outcome [8] | outcome [9] | outcome [10] | Potency [11] | Potency [12] | Potency [13]

CCCNC(=O)NS(=O)(=O)c1ccc(Cl)cc1
-0.767%: viability change [4]
inactive: outcome [1] | Potency [2] | outcome [3] | outcome [4] | outcome [5] | outcome [6] | outcome [7] | outcome [8] | outcome [9] | outcome [10] | Potency [11] | Potency [12] | Potency [13] | Potency [16] | outcome [17]

NCCS
inactive: outcome [1] | outcome [14] | Potency [2] | outcome [3] | activation [15] 1.25% | outcome [4] | outcome [5] | outcome [6] | outcome [7] | outcome [8] | outcome [9] | outcome [10] | Potency [11] | Potency [12] | Potency [13]
-10.7%: viability change [4]

CCN(CC)C(=O)c1ccc(O)c(OC)c1
inactive: outcome [1] | outcome [14] | Potency [2] | outcome [3] | activation [15] 0.938% | outcome [4] | outcome [5] | outcome [6] | outcome [7] | outcome [8] | outcome [9] | outcome [10] | Potency [11] | Potency [12] | Potency [13]
8.03%: viability change [4]

Cc1cccc(C)c1OCC(C)N (stereo not given)
-6.18%: viability change [4]
inactive: outcome [1] | outcome [14] | Potency [2] | outcome [3] | activation [15] 0.438% | outcome [4] | outcome [5] | outcome [7] | outcome [8] | outcome [9] | outcome [10] | Potency [11] | Potency [12] | Potency [13]

CN(C)CCC(c1ccccc1)c1ccccn1 (stereo not given)
3.7%: viability change [4]
inactive: outcome [1] | outcome [14] | Potency [2] | outcome [3] | activation [15] 1.44% | outcome [4] | outcome [5] | outcome [6] | outcome [7] | outcome [8] | outcome [9] | outcome [10] | Potency [11] | Potency [12] | Potency [13]
